# Measurements taken from PubChem BioAssay (NCATS).
# Values without a mark were called inactive. Records with an inconclusive call do not appear. Entries that show only a call come without a potency. Calls of active or inactive are those of the source. Calls follow the shape of the dose curve; as a rule, active = well fitted curve in the direction sought with a large enough effect; inconclusive = small, poorly fitted or top-dose-only effect, or another doubt; inactive = no such curve, though single readings can be large; an effect the other way counts as inactive or inconclusive.
# Legend:
# [1] = biological target: Luciferin 4-monooxygenase (Photinus pyralis) (UniProt P08659); test: Primary firefly luciferase (FLuc) qHTS assay for identification of artifact compounds. (AID 1845220); conditions: purified firefly luciferase, luminescence, 5 min; series mostly up to 54.1 µM; also: nearly all actives have a fitted effect of over 60% in size; also: potency is read from the fitted curve at half-maximal effect
# Method in brief: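 Cell-free, 1536-well qHTS. Buffer pH 7.6 with 0.01% Tween-20 and 0.05% BSA; 10 uM D-luciferin, 10 uM ATP; 10 nM P. pyralis luciferase; luminescence after 5 min.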
# [2] = Primary fluorescence-based thiol-reactive (MSTI) qHTS assay for identification of artifact compounds. (AID 1845221); conditions: MSTI thiol-reactivity probe, 1 h; series mostly up to 53.8 µM; also: nearly all actives have a fitted effect of over 65% in size; also: potency is read from the fitted curve at half-maximal effect;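 as to activity change, negative = thiol reactive: thiol-reactive compounds lower the probe fluorescence signal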
# Method in brief: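 Thiol-reactive compounds detected by quenching of 4 uM MSTI fluorescence (525/598 nm) after 1 h room-temperature dark incubation in PBS pH 7.4, 2% DMSO. qHTS titration; percent inhibition Hill-fitted against Acetyl-MSTI/MSTI controls.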
# [3] = system: Nanoluciferase (engineered Oplophorus gracilirostris luciferase); test: Primary Nanoluciferase (NLuc) qHTS assay for identification of artifact compounds. (AID 1845222); conditions: NLuc-conditioned medium, Nano-Glo luminescence, 5 min; series mostly up to 54.1 µM; also: potency is read from the fitted curve at half-maximal effect
# Method in brief: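 Compounds are pinned into diluted (1:55) conditioned medium of NLuc-expressing S16 cells and held 15 min at room temperature protected from light. Nano-Glo substrate follows, and luminescence is read 5 min later.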
# [4] = biological target: Phospholipid hydroperoxide glutathione peroxidase GPX4 (Homo sapiens) (UniProt P36969); test: Primary qHTS Assay for Inhibitors of Recombinant Selenoprotein Glutathione Peroxidase 4 (GPX4) (AID 1845192); conditions: recombinant GPX4, GR-coupled NADPH fluorescence, 15 min; series mostly up to 50 µM; also: nearly all actives have a fitted effect of over 65% in size; also: potency is read from the fitted curve at half-maximal effect
# Phospholipid hydroperoxide glutathione peroxidase GPX4 (Homo sapiens), sequence (P36969 whole entry, looked up): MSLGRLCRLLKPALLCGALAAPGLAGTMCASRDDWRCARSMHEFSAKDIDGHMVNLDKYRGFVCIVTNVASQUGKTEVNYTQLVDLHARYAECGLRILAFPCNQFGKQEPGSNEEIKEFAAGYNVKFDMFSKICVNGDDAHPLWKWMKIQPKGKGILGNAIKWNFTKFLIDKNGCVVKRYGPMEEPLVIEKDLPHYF
# Method in brief: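 NADPH consumption, followed by fluorescence at 340/450 nm between 0 and 15 min, reports GPX4 activity via coupled glutathione reductase (100 nM). Enzyme 200 nM was pre-exposed to compound 30 min; 0.5 mM cumene hydroperoxide and 1 mM GSH served as substrates.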
# [5] = Primary redox qHTS assay for identification of artifact compounds. (AID 1845223); conditions: Amplex Red/HRP redox cycling with DTT, fluorescence; series mostly up to 53.8 µM
# Method in brief: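 Amplex Red (25 uM) and HRP (250 mU/mL) in HBSS, with compounds for 15 min, then 250 uM DTT for 30 min, room temperature, dark. Fluorescence 525/598 nm read; normalized to DMSO and 10 uM DA3003; Hill fit.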
# [6] = biological target: Cytochrome P450 3A4 (Homo sapiens) (UniProt P08684); test: qHTS for inhibitors of CYP3A4 against the NCATS DSHEA and TCM libraries (AID 1919971); conditions: recombinant CYP3A4 enzyme activity, luminescence qHTS; series mostly up to 34.1 µM;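 also: inhibition lowers luminescence from luciferin made by CYP3A4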
# Cytochrome P450 3A4 (Homo sapiens), sequence (P08684 whole entry, looked up): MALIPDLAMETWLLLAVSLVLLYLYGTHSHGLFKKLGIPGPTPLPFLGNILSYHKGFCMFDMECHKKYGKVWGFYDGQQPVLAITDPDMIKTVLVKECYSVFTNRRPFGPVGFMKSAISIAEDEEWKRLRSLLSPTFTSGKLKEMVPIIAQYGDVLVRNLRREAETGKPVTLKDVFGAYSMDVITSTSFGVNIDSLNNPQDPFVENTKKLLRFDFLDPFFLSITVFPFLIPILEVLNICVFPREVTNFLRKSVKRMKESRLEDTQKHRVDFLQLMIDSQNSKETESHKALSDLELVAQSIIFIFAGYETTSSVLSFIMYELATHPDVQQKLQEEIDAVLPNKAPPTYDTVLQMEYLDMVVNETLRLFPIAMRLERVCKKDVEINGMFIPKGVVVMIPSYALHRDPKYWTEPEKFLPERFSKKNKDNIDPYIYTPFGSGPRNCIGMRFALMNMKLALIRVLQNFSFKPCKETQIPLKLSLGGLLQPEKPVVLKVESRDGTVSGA
# Method in brief: (§1)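 Light output from converted D-luciferin reports remaining CYP activity. Compounds preincubate with enzyme and substrate for 15 min; NADPH regeneration (1x final) runs the reaction for 30-45 min.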
# [7] = biological target: Cytochrome P450 2D6 (Homo sapiens) (UniProt P10635); test: qHTS for inhibitors of CYP2D6 against the NCATS DSHEA and TCM libraries (AID 1919972); conditions: CYP2D6 enzymatic inhibition, luminescence qHTS; series mostly up to 34.1 µM
# Cytochrome P450 2D6 (Homo sapiens), sequence (P10635 whole entry, looked up): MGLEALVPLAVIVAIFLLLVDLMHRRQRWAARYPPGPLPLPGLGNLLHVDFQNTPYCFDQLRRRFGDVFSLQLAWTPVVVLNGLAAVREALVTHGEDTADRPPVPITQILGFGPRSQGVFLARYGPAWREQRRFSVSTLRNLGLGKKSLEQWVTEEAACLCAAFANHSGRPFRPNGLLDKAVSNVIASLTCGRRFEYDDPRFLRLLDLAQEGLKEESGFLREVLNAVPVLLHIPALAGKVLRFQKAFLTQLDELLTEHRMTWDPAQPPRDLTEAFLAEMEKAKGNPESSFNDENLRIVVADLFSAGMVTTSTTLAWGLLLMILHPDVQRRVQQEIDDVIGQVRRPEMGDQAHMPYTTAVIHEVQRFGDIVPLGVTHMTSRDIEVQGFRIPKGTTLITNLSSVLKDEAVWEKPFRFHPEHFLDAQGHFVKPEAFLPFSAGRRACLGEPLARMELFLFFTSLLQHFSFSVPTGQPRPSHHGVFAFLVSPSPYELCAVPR
# Method in brief: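 Steps: enzyme plus luciferin substrate dispensed; test substances pinned; 15 min RT; 1x NADPH regenerating solution added, 30–45 min RT protected from light; detection reagent, 30 min RT; luminescence measured. Minus-enzyme wells as background.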
# [8] = biological target: Cytochrome P450 2C19 (Homo sapiens) (UniProt P33261); test: qHTS for inhibitors of CYP2C19 against the NCATS DSHEA and TCM libraries (AID 1919974); conditions: CYP2C19 enzyme inhibition, luminescence qHTS; series mostly up to 34.1 µM;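 also: luminescence from luciferin released by CYP2C19 oxidation of a pro-luciferin substrate; potency is read from the fitted curve at half-maximal effect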
# Cytochrome P450 2C19 (Homo sapiens), sequence (P33261 whole entry, looked up): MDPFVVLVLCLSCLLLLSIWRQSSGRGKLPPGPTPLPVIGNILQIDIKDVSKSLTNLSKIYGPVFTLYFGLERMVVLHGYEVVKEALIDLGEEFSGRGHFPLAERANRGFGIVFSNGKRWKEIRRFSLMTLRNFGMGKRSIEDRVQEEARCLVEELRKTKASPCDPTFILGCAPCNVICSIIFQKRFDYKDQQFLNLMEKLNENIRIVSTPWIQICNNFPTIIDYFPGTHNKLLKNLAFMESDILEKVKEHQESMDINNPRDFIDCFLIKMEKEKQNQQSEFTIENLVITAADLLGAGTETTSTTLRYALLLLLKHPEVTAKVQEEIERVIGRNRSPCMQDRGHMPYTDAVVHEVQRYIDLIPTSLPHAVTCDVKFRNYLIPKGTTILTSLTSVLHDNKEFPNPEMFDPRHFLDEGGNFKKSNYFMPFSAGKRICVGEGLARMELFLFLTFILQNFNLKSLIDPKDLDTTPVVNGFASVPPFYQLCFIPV
# Method in brief: as §1
# [9] = KB-3-1 P-gp reporter qHTS against the NCATS DSHEA and TCM libraries (AID 1919975); conditions: KB-3-1 parental cells, CellTiter-Glo luminescence viability, 72 h; series mostly up to 26.1 µM
# Method in brief: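 KB-3-1 parental line, 1536-well qHTS: cells seeded, ~4 h attachment, pintool compound addition, ~72 h at 37C, then CellTiter-Glo, 30 min RT, luminescence. Concentration-response format.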
compound,measurement,setting,value
CC(C)C(=O)c1cn(CC(=O)COc2ccc(Oc3ccccc3)cc2)c2ccc(C(=O)O)cc12,Potency,[1],inactive
same,Potency,[2],inactive
same,Potency,[3],6.01 µM (active)
O=C1C[C@@H](c2ccc(O)cc2)Oc2cc(O)ccc21,Potency,[4],inactive
same,Potency,[2],inactive
same,Potency,[3],inactive
same,Potency,[5],inactive
COc1ccc2cc(OCC3(C(=O)O)CN(C(=O)c4ccc(F)cc4)C3)ccc2c1,Potency,[1],inactive
same,Potency,[2],inactive
C#C[C@]1(O)CC[C@H]2[C@@H]3CCC4=C/C(=N/O)CC[C@@H]4[C@H]3CC[C@@]21CC,Potency,[1],inactive
same,Potency,[2],inactive
same,Potency,[3],inactive
OC1COC(OCC2OC(OCCc3ccccc3)C(O)C(O)C2O)C(O)C1O (centres undefined),Potency,[4],inactive
same,Potency,[1],inactive
same,Potency,[5],inactive
NCc1ccc(OCCCc2sc(-c3ccc4c(c3)/C(=N/Nc3nc5ccccc5s3)CCC4)nc2C(=O)O)cc1,Potency,[4],inactive
same,Potency,[5],inactive
Cc1cc(O)cc(Oc2cc(C)c(C(=O)O)c(O)c2)c1,Potency,[4],inactive
same,Potency,[2],3.36 µM (active)
same,Potency,[3],inactive
CC(C)(C)NCC(O)COc1cccc2c1CCCC2=O (centres undefined),Potency,[1],inactive
same,Potency,[2],inactive
same,Potency,[3],inactive
OC[C@H]1O[C@@H](Oc2cc(O)cc(-c3cc4ccc(O)cc4o3)c2)[C@H](O)[C@@H](O)[C@@H]1O,Potency,[4],8.81 µM (active)
same,Potency,[2],5.19 µM (active)
same,Potency,[3],inactive
same,Potency,[5],inactive
O=C(c1ccc(C#Cc2cccc(F)c2)cn1)N1CC2CC2C1 (centres undefined),Potency,[4],inactive
same,Potency,[2],inactive
same,Potency,[5],inactive
O=C(O[C@H]1[C@@H]2C=CO[C@@H](O[C@@H]3O[C@H](CO)[C@@H](O)[C@H](O)[C@H]3O)[C@@H]2[C@@]2(CO)O[C@@H]12)c1ccc(O)c(O)c1,Potency,[1],inactive
same,Potency,[2],3.27 µM (active)
same,Potency,[3],inactive
same,Potency,[5],inactive
O=C(O)c1ccc(CCCc2ccc(OCCc3ccc(F)cc3)cc2)o1,Potency,[4],16.1 µM (active)
same,Potency,[3],inactive
O=C1NC(=Nc2ccccc2F)S/C1=C\c1ccc(C(=O)O)cc1,Potency,[4],inactive
same,Potency,[2],inactive
same,Potency,[3],inactive
same,Potency,[5],inactive
CC1=CCC(C(C)(C)O)CC1 (centres undefined),Potency,[4],inactive
same,outcome,[6],inactive
same,outcome,[7],inactive
same,Potency,[8],3.55 µM (active)
same,outcome,[9],inactive
COC(=O)C1=CO[C@@H](O[C@@H]2O[C@H](CO)[C@@H](O)[C@H](O)[C@H]2O)[C@@H]2[C@@H](C(=O)OC)[C@@H](O)C(O)[C@H]12 (some centres undefined),Potency,[4],inactive
same,Potency,[1],inactive
same,Potency,[3],inactive
same,Potency,[5],inactive
CC(C#N)C(C)O[C@@H]1O[C@H](CO)[C@@H](O)[C@H](O)[C@H]1O (some centres undefined),Potency,[4],inactive
same,Potency,[1],inactive
same,Potency,[3],inactive
same,Potency,[5],inactive
OCCc1ccc(O[C@@H]2O[C@H](CO)[C@@H](O)[C@H](O)[C@H]2O)c(O)c1,Potency,[4],inactive
same,Potency,[1],inactive
same,Potency,[5],inactive
Cc1ccc(Sc2cncc3sc(C(N)=O)cc23)cc1,Potency,[1],inactive
same,Potency,[2],inactive
same,Potency,[3],inactive
same,Potency,[5],inactive
CC1(C)CCC2(C(=O)OC3OC(COC4OC(CO)C(O)C(O)C4O)C(O)C(O)C3O)CCC3(C)C(=CCC4C5(C)CCC(O)C(C)(C(=O)O)C5CCC43C)C2C1O (centres undefined),"activity change, negative = inhibition",[1],2.78% [at 11.6 µM]
same,"activity change, negative = thiol reactive",[2],16.4% [at 11.5 µM]
same,"activity, negative = inhibition",[3],2.66% [at 11.6 µM]
C[C@@H]1O[C@@H](O[C@H]2[C@H](OC(C#N)c3ccc(O)cc3)O[C@H](CO)[C@@H](O)[C@@H]2O)[C@H](O)[C@H](O)[C@H]1O (some centres undefined),Potency,[1],inactive
same,Potency,[3],inactive
same,Potency,[5],inactive
CC[C@H](C)/C=C(C)/C=C/C(=O)Cc1cc(O)c(C)c(O)c1C=O,Potency,[1],inactive
same,Potency,[2],14.7 µM (active)
same,Potency,[3],inactive
same,Potency,[5],inactive
CC(=O)N[C@H]1CCN(c2ccc(C3=NOC(CN[S+](=O)([O-])C(C)C)C3)cc2F)C1 (some centres undefined),Potency,[1],inactive
same,Potency,[3],inactive
same,Potency,[5],inactive
O=C(/C=C/c1ccc(O)cc1)OC[C@]12O[C@H]1[C@@H](O)[C@@H]1C=CO[C@@H](O[C@@H]3O[C@H](CO)[C@@H](O)[C@H](O)[C@H]3O)[C@@H]12,Potency,[1],inactive
same,Potency,[2],inactive
same,Potency,[5],inactive
C=C1CC[C@@H]2[C@](C)(CC[C@H](O)[C@@]2(C)CCC=C(C)C)[C@@H]1Cc1c[nH]c2ccccc12,Potency,[1],inactive
same,Potency,[2],inactive
same,Potency,[3],inactive
same,Potency,[5],inactive
O=C(O)C[C@@H](NC(=O)c1cc(-c2ccc(-c3ccncc3)cc2)cs1)c1ccccc1,Potency,[1],6.75 µM (active)
same,Potency,[5],inactive
COc1cccc(-n2nc(C(=O)O)cc2-c2ccc(C3CCCCC3)c(Cl)c2)c1,Potency,[1],inactive
same,Potency,[2],inactive
same,Potency,[3],inactive
same,Potency,[5],inactive
COc1cc(C(O)C(CO)Oc2ccc(CCCO[C@@H]3O[C@@H](C)[C@H](O)[C@@H](O)[C@H]3O)cc2OC)ccc1O (some centres undefined),Potency,[1],inactive
same,Potency,[3],inactive
same,Potency,[5],inactive
